In PubChem BioAssay (EPA / NIEHS):
A structure can be active in one record and inactive in another. Activity calls are given as the source filed them. Rule for the calls: active = hit-call score of the fitted dose curve at least 0.9, where 1 is the maximum; inactive = score below 0.9.

How the values were obtained:
[1] = ATG_M_32_CIS: Attagene CIS-FACTORIAL HepG2 Assay for M32 Transcription Factor (Internal Marker) (AID 2282949); settings: HepG2 Attagene cis-factorial M32 reporter, mRNA; actives raise or lower the signal;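 note: background control marker of the multiplexed CIS panel rather than a real target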
Outline: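 Using DMSO as baseline, bidirectional curve fits were applied to reporter mRNA signals. These came from transiently transfected HepG2 cells exposed for 24 h, with RNA analysed by RT-PCR, FAM primer extension, HpaI digestion and CE.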

[2] = ATG_M_06_CIS: Attagene CIS-FACTORIAL HepG2 Assay for M06 Transcription Factor (Internal Marker) (AID 2282950); settings: HepG2 Attagene CIS-FACTORIAL M06 internal marker reporter; actives raise or lower the signal
Outline: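 Internal background marker within multiplexed cis-reporter HepG2 system. Cells transiently transfected, dosed 24 h; reporter mRNA measured by RT-PCR, HpaI digestion and capillary electrophoresis. Bidirectional fit relative to DMSO.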

[3] = target: Hypoxia-inducible factor 1-alpha (Homo sapiens) (UniProt Q16665); test: ATG_HIF1a_CIS: Attagene CIS-FACTORIAL HepG2 Assay for human Hypoxia Inducible Factor 1 (HIF1A) (AID 2282951); settings: HepG2 Attagene cis-factorial HIF1a reporter transcription; actives raise or lower the signal
Outline: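 Endogenous-TF cis reporter readout, human HepG2 cells, 24 h incubation; mRNA detected via RT-PCR and capillary electrophoresis fluorescence; DMSO-normalised bidirectional fitting.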

[4] = target: Hepatocyte nuclear factor 6 (Homo sapiens) (UniProt Q9UBC0); test: ATG_HNF6_CIS: Attagene CIS-FACTORIAL HepG2 Assay for human Hepatocyte Nuclear Factor 6 (HNF6) (AID 2282952); settings: HepG2 Attagene cis-factorial HNF6 reporter transcription; actives raise or lower the signal
Outline: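 Endogenous factor activity read in transiently transfected HepG2 via promoter-regulated reporter transcripts. RNA harvested 24 h post-dosing, reverse-transcribed, PCR-amplified, FAM-labelled, HpaI-digested and resolved by capillary electrophoresis; fitted in both directions against DMSO.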

[5] = ATG_MRE_CIS: Attagene CIS-FACTORIAL HepG2 Assay for human Metal Responsive Element (MRE) (AID 2282954); settings: HepG2 MRE cis-reporter transcription, Attagene multiplex; actives raise or lower the signal
Outline: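 RT-PCR/capillary electrophoresis readout of reporter mRNA, 24 h post-dosing, in HepG2 cells transfected with multiplexed cis-regulated reporter constructs. Gain or loss of signal fitted bidirectionally against DMSO baseline.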

[6] = ATG_PBREM_CIS: Attagene CIS-FACTORIAL HepG2 Assay for human Phenobarbital-responsive Enhancer Module (PBREM) (AID 2282955); settings: HepG2 PBREM cis-reporter, Attagene multiplexed transcription; actives raise or lower the signal
Outline: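 Readout: reporter mRNA, fluorescent RT-PCR fragments separated by capillary electrophoresis. System: HepG2 transiently transfected with cis-regulated reporter units. Exposure: 24 h. Analysis: bidirectional, DMSO baseline.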

[7] = ATG_PXRE_CIS: Attagene CIS-FACTORIAL HepG2 Assay for human Pregnane X Receptor Element (PXRE) (AID 2282957); settings: HepG2 Attagene CIS-FACTORIAL PXRE reporter, mRNA; actives raise or lower the signal
Outline: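 Reporter transcripts under endogenous PXR-responsive cis-regulation quantified from total RNA of transfected HepG2 cells 24 h post-dosing, via RT-PCR with fluorescent primer extension and capillary electrophoresis. Gain or loss of signal fitted against DMSO baseline.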

[8] = ATG_PPRE_CIS: Attagene CIS-FACTORIAL HepG2 Assay for human Peroxisome Proliferator-activated Response Element (PPRE) (AID 2282958); settings: HepG2 PPRE cis-element reporter, Attagene transcription factor profiling; actives raise or lower the signal
Outline: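 After human HepG2 hepatoma cells were transiently transfected with cis-promoter reporter constructs, they were exposed to test chemicals for 24 hours. Reporter RNA was then reverse-transcribed, PCR-amplified, FAM-labeled, HpaI-digested and quantified by capillary electrophoresis.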

[9] = ATG_RORE_CIS: Attagene CIS-FACTORIAL HepG2 Assay for human RAR-related Orphan Receptor Element (RORE) (AID 2282959); settings: HepG2 Attagene cis-factorial RORE reporter, mRNA; actives raise or lower the signal
Outline: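 Measured here: transcript induction of a cis-regulated reporter in HepG2 cells transiently transfected via FuGene 6. After 24 h, RNA was processed by RT-PCR and fluorescent capillary electrophoresis; DMSO defined baseline activity.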

[10] = ATG_Sox_CIS: Attagene CIS-FACTORIAL HepG2 Assay for human SRY-box transcription factor (SOX) (AID 2282960); settings: HepG2 Attagene cis-factorial SOX reporter, mRNA; actives raise or lower the signal
Outline: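 Using transiently transfected HepG2 cells, reporter transcription driven by cis elements was assessed 24 h after dosing. Signal was fluorescence of capillary-separated RT-PCR products, with DMSO defining baseline activity.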

[11] = target: Transcription factor Sp1 (Homo sapiens) (UniProt P08047); test: ATG_Sp1_CIS: Attagene CIS-FACTORIAL HepG2 Assay for human Specificity Protein 1 (Sp1) (AID 2282961); settings: HepG2 Sp1 cis-reporter transcription, actives raise or lower the signal
Outline: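 After transient transfection of HepG2 cells with cis-promoter reporter units and 24 h chemical treatment, reporter transcripts were quantified by RT-PCR and capillary electrophoresis fluorescence. Gain- and loss-of-signal fitted against DMSO.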

[12] = ATG_SREBP_CIS: Attagene CIS-FACTORIAL HepG2 Assay for human Sterol Regulatory Element Binding (SREBP) (AID 2282962); settings: HepG2 Attagene cis-factorial SREBP reporter, mRNA; actives raise or lower the signal
Outline: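 In this cis-format assay, HepG2 liver cells express reporters controlled by promoter elements responsive to native transcription factors. Exposure lasts 24 h; reporter mRNA fluorescence from capillary electrophoresis gives the signal, fitted bidirectionally against DMSO.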

[13] = target: Signal transducer and activator of transcription 3 (Homo sapiens) (UniProt P40763); test: ATG_STAT3_CIS: Attagene CIS-FACTORIAL HepG2 Assay for human Signal Transducer and Activator of Transcription 3 (STAT3) (AID 2282963); settings: HepG2, Attagene cis-factorial STAT3 reporter transcription; actives raise or lower the signal
Outline: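 Readout: fluorescent reporter mRNA fragments resolved by capillary electrophoresis. Setup: HepG2 transfected with MRTUs reporting endogenous transcription-factor activity, dosed 24 h. Gain or loss of signal fitted bidirectionally against DMSO control.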

[14] = ATG_TA_CIS: Attagene CIS-FACTORIAL HepG2 Assay for human TA Basal Promoter (AID 2282964); settings: HepG2 Attagene CIS-factorial TA basal promoter reporter; actives raise or lower the signal
Outline: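 HepG2 cells transiently transfected with multiple reporter units under cis promoter elements, reporting endogenous transcription factor activity; this endpoint tracks the TA basal promoter as background control. Reporter mRNA after 24 h dosing measured by RT-PCR/capillary electrophoresis; bidirectional fits versus DMSO.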

[15] = ATG_TCF_b_cat_CIS: Attagene CIS-FACTORIAL HepG2 Assay for human T-Cell-Factor with beta-catenin (TCF/b-cat) (AID 2282965); settings: HepG2 TCF/beta-catenin cis-reporter transcription, actives raise or lower the signal
Outline: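 HepG2 cells transiently transfected with cis-promoter-driven multiplexed reporter units; reporter mRNA measured 24 h after dosing by RT-PCR, FAM labelling, HpaI digestion and capillary electrophoresis. Bidirectional fitting relative to DMSO baseline.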

[16] = ATG_TAL_CIS: Attagene CIS-FACTORIAL HepG2 Assay for human TAL Basal Promoter (AID 2282966); settings: HepG2 Attagene cis-factorial TAL promoter reporter; actives raise or lower the signal;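 note: background control endpoint measuring basal TAL promoter reporter mRNA not a specific factor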
Outline: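 Background-control endpoint: basal TAL promoter reporter transcripts in transiently transfected HepG2, measured 24 h after dosing. Read-out by RT-PCR with fluorescent primer extension and capillary electrophoresis; gain or loss of signal fitted relative to DMSO.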

[17] = ATG_TGFb_CIS: Attagene CIS-FACTORIAL HepG2 Assay for human Transforming Growth Factor (TGF) (AID 2282967); settings: HepG2 Attagene CIS TGFb reporter, mRNA transcription; actives raise or lower the signal
Outline: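 HepG2 cells transiently transfected with cis-promoter-driven multiple reporter units measure endogenous TF activity; reporter mRNA quantified at 24 h by RT-PCR, FAM labeling, HpaI digestion and capillary electrophoresis. Bidirectional fit vs DMSO.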

[18] = ATG_VDRE_CIS: Attagene CIS-FACTORIAL HepG2 Assay for human Vitamin D Receptor Element (VDRE) (AID 2282968); settings: HepG2 VDRE cis-reporter transcription, actives raise or lower the signal
Outline: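 Transient MRTU transfection of HepG2, 24 h compound exposure. Readout: reporter transcripts via RT-PCR and capillary electrophoresis, fluorescence. Bidirectional fit vs DMSO.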

[19] = target: Heat shock factor protein 1 (Homo sapiens) (UniProt Q00613); test: ATG_HSE_CIS: Attagene CIS-FACTORIAL HepG2 Assay for human Heat Shock Transcription Factor 1 (HSE) (AID 2282953); settings: HepG2 HSE cis-reporter, Attagene RNA transcription; actives raise or lower the signal
Outline: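 HepG2 cells transfected with cis-promoter reporter units sensing endogenous transcription factor activity; reporter mRNA quantified 24 h post-dose by RT-PCR and capillary electrophoresis of 6-FAM-labelled products. Bidirectional fitting against DMSO.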

[20] = target: Paired box protein Pax-6 (Homo sapiens) (UniProt P26367); test: ATG_Pax6_CIS: Attagene CIS-FACTORIAL HepG2 Assay for human Paired Box 6 (PAX6) (AID 2282956); settings: HepG2 CIS-FACTORIAL PAX6 reporter transcription, RNA readout; actives raise or lower the signal
Outline: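 DMSO-referenced bidirectional fits of reporter mRNA fluorescence; HepG2 with transient cis-promoter MRTUs, 24 h post-dose, RT-PCR plus capillary electrophoresis detection.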

Measured: AC50

Sequence of Paired box protein Pax-6 (Homo sapiens) (P26367 whole entry, looked up): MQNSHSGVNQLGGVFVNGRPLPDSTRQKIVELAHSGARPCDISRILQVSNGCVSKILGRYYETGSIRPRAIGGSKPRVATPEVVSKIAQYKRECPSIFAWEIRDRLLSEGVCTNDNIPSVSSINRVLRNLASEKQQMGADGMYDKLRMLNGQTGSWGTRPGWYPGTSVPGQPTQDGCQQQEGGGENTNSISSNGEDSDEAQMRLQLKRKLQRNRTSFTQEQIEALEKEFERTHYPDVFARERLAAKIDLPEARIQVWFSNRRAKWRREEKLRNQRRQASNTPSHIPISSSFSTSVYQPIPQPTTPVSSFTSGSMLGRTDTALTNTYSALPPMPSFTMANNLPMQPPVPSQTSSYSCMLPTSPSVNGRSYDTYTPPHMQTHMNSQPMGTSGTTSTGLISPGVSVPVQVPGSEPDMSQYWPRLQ
Sequence of Hypoxia-inducible factor 1-alpha (Homo sapiens) (Q16665 whole entry, looked up): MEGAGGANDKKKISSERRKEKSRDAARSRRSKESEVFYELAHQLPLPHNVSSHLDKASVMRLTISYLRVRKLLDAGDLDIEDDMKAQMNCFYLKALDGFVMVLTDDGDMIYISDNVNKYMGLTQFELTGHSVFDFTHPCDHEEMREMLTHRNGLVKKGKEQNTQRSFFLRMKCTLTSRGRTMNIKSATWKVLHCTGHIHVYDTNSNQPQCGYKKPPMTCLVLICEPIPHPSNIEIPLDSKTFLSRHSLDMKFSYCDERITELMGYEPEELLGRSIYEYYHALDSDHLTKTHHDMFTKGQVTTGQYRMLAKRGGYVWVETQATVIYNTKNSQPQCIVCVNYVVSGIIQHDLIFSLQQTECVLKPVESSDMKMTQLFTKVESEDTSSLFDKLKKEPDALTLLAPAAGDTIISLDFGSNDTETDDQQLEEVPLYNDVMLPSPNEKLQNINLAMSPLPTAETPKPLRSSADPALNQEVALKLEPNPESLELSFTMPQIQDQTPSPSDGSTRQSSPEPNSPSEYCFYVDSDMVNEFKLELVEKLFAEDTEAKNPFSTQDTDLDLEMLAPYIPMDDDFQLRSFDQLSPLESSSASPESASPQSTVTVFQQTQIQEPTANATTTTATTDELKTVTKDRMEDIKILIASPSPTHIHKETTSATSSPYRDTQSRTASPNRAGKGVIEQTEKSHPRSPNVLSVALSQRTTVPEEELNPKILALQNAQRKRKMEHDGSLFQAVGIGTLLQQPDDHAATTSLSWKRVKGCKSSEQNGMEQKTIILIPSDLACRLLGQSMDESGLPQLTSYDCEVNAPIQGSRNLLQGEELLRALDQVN
Sequence of Hepatocyte nuclear factor 6 (Homo sapiens) (Q9UBC0 whole entry, looked up): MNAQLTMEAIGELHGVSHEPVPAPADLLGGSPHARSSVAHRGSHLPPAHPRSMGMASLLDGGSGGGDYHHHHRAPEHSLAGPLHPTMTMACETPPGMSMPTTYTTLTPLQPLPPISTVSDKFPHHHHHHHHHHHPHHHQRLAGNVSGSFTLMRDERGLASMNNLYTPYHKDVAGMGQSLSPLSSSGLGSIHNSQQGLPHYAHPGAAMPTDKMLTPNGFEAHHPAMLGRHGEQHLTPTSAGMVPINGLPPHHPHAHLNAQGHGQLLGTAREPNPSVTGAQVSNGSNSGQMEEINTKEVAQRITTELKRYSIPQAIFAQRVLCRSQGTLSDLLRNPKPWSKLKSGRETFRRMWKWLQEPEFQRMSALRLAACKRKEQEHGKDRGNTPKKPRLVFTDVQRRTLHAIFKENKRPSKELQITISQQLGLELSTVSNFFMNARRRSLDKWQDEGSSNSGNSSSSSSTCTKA
Sequence of Heat shock factor protein 1 (Homo sapiens) (Q00613 whole entry, looked up): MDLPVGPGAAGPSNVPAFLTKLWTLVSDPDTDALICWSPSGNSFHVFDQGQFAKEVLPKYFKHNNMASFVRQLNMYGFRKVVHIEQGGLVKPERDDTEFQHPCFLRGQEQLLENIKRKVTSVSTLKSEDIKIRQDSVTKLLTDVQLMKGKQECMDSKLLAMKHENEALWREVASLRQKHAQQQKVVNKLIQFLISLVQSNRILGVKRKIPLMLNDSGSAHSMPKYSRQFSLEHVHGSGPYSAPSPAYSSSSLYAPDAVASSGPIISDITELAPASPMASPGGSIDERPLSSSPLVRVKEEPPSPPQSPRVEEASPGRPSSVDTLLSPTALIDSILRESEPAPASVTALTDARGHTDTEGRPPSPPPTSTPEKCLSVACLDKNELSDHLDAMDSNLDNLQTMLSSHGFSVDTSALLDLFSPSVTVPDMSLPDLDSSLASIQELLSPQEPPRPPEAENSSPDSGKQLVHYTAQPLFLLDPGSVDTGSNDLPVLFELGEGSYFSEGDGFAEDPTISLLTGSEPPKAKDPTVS
Sequence of Transcription factor Sp1 (Homo sapiens) (P08047 whole entry, looked up): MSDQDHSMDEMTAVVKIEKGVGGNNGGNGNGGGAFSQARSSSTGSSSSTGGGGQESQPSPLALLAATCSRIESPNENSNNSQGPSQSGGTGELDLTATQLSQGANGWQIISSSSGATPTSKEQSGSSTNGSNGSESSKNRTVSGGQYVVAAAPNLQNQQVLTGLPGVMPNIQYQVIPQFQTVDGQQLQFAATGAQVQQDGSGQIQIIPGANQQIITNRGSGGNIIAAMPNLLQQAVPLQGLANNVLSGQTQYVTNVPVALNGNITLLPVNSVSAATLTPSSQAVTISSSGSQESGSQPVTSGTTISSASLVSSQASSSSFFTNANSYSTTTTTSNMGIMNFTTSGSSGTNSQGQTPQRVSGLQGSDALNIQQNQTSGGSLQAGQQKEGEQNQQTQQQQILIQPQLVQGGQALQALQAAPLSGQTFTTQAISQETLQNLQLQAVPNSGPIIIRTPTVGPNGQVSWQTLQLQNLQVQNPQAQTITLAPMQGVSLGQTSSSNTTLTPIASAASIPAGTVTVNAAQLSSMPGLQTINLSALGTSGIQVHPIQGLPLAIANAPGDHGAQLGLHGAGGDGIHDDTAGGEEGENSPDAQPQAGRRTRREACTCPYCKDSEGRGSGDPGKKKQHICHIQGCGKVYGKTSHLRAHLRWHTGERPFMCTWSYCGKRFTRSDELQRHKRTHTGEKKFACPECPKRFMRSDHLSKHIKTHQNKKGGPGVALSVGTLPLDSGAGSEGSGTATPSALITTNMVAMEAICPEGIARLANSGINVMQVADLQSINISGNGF
Sequence of Signal transducer and activator of transcription 3 (Homo sapiens) (P40763 whole entry, looked up, the tested form may be a part): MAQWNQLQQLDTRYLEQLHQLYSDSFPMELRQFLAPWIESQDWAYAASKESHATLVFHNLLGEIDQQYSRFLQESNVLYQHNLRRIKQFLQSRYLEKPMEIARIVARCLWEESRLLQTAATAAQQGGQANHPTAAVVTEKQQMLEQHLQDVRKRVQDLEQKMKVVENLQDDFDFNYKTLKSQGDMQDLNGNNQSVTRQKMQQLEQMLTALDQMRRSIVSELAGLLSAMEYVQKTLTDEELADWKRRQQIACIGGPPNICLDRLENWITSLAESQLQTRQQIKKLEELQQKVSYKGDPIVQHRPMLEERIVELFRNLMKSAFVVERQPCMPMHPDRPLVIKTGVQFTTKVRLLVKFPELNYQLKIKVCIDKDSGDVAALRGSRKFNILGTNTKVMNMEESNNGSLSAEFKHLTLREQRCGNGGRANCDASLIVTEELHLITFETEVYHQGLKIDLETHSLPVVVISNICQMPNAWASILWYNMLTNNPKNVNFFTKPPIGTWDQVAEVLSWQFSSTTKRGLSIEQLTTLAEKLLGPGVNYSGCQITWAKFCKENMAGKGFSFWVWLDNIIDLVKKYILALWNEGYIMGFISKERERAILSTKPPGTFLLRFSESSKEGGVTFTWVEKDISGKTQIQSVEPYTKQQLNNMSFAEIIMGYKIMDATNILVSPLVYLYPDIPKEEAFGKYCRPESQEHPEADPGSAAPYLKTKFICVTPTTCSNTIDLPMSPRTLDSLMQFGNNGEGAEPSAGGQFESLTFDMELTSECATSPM

CC(=O)C(F)(F)C(F)(F)F
not listed: [19] | [20]
inactive: all other assays above

CCCCCCCCCCBr
active: [7] 27.7 µM
not listed: [6] | [17] | [20]
inactive: all other assays above

Oc1ccc(Cc2ccc(O)cc2)cc1
active: [7] 61.6 µM | [8] 38.8 µM
not listed: [17] | [18] | [19]
inactive: all other assays above

O=CCCl
active: [3] 55 µM | [4] 32.6 µM | [5] 43.2 µM | [6] 25.2 µM | [20] 42.5 µM | [7] 37.2 µM | [12] 26.6 µM | [14] 182 µM | [18] 32.3 µM
inactive: [1] | [2] | [9] | [10] | [11] | [13] | [15] | [16] | [17]

COC(=O)c1cc(Oc2ccc(Cl)cc2Cl)ccc1[N+](=O)[O-]
active: [3] 21.3 µM | [5] 17.9 µM | [6] 11.8 µM | [7] 5.12 µM | [8] 10.2 µM | [9] 16.6 µM | [14] 27.1 µM | [17] 66.8 µM | [18] 10.8 µM
inactive: [1] | [2] | [4] | [20] | [10] | [11] | [12] | [13] | [16]

O=S(=O)(c1ccc(Cl)cc1)c1cc(Cl)c(Cl)cc1Cl
active: [7] 1.59 µM | [12] 14.5 µM | [18] 2.79 µM
not listed: [16] | [19]
inactive: all other assays above

CCOC(=O)C(SP(=S)(OC)OC)c1ccccc1 (stereo unspecified)
active: [5] 37.3 µM | [7] 1.77 µM
not listed: [3] | [8] | [15] | [16]
inactive: all other assays above

Cc1cc(C(F)(C(F)(F)F)C(F)(F)F)ccc1NC(=O)c1cccc(I)c1C(=O)NC(C)(C)CS(C)(=O)=O
active: [7] 0.633 µM
not listed: [3] | [16] | [18]
inactive: all other assays above

CCCCCCCCCCCCOS(=O)(=O)O
inactive: [1] | [2] | [4] | [5] | [20] | [7] | [10] | [11] | [12] | [13] | [14] | [15] | [16] | [17]
active: [5] 2.2 µM | [13] 11.1 µM

Nc1nc(N)nc(Cl)n1
not listed: [3] | [8] | [18] | [20]
inactive: all other assays above

CCOP(=S)(OCC)SCSc1cc(Cl)ccc1Cl
not listed: [3]
inactive: all other assays above

ClCc1ccccc1CCl
active: [4] 23.1 µM | [19] 21.7 µM | [20] 25.7 µM | [7] 18.3 µM | [10] 22.6 µM | [11] 33.4 µM | [13] 33.4 µM | [15] 22.4 µM | [16] 16.5 µM | [18] 13.5 µM
inactive: [1] | [2] | [5] | [6] | [8] | [9] | [12] | [14]

O=C/C(Cl)=C(/Cl)C(=O)O
active: [4] 136 µM | [19] 151 µM | [5] 136 µM | [20] 132 µM | [7] 167 µM | [10] 83.9 µM | [12] 159 µM | [15] 31.9 µM | [17] 43.7 µM | [18] 74.3 µM
inactive: [1] | [2] | [6] | [8] | [9] | [11] | [13] | [14] | [16]

C[C@]12CC[C@@H](O)C[C@@H]1CC[C@@H]1[C@@H]2CC[C@]2(C)C(=O)CC[C@@H]12
active: [7] 6.91 µM
not listed: [3] | [6] | [8] | [19]
inactive: all other assays above

CN(C)[C@@H]1C(=O)C(C(N)=O)=C(O)[C@@]2(O)C(=O)C3=C(O)c4c(O)ccc(Cl)c4[C@@](C)(O)[C@H]3C[C@@H]12
not listed: [3] | [8]
inactive: all other assays above
